High-throughput results (PubChem BioAssay)
ClpP mod: qHTS Assay for Activators of ClpP | ATP-dependent Clp protease proteolytic subunit (Bacillus subtilis (strain 168)), P80244 | purified B. subtilis ClpP, FRET peptide cleavage, 20 min | 340,000 tested, 1.9% active | Potency, µM (titrated, usually from 57.5 µM), without a hit: at the top dose activity change, negative = active; active means well fitted falling curve with a large enough effect; inconclusive means small, poorly fitted or top-dose-only effect; inactive means no such curve, though single readings can be large or run the other way; further: potency means the concentration at half of the fitted maximal effect; the source files actives as falling curves though it sought activators and does not explain the sign; nearly all actives have a fitted effect of over 65% in size
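Purified B. subtilis ClpP, 10 microg/mL final in Tris/HCl pH8 with KCl, BSA, glycerol and Tween-20, cleaved an Abz/nitrotyrosine-quenched decapeptide. Fluorescence (ex 320, em 430) was read at 0 and 20 min at room temperature. Delta was normalized to 5.8 microM ADEP and DMSO/no-enzyme controls.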
ASM inhibitor: Inhibitors of Secretory Acid Sphingomyelinase (S-ASM): qHTS | Sphingomyelin phosphodiesterase (Homo sapiens), P17405 | placental ASM, HMU-PC fluorogenic substrate, 60 min | Potency, µM (highest dose often 57.5 µM), without a hit: at the highest dose activity change, negative = inhibition, actives largely listed as inhibitors | 340,000 tested, 0.006% active; further: potency means the concentration at half of the fitted maximal effect
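Steps: dispense placental human ASM, pin compound, wait 10 min at room temperature, add HMU-PC0 substrate at 9 uM final, incubate 60 min at 37 °C, add stop solution raising pH to 10, read fluorescence.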
RGS4 inh: Inhibitors of Regulator of G Protein Signaling (RGS) 4: qHTS; Transcreener GDP fluorescence polarization, RGS4-accelerated GTP hydrolysis; Potency, µM (top dose mostly 114 µM), without a hit: top-dose activity change, negative = inhibition, actives largely listed as inhibitors; 390,000 tested, 0.039% active; Regulator of G-protein signaling 4 (Homo sapiens), P49798; further: potency means the concentration at half of the fitted maximal effect; on the % scale 0 is the no-effect control and ±100 the full control effect; nearly all actives have a fitted effect of over 75% in size
Target sequence (P49798 whole entry, looked up): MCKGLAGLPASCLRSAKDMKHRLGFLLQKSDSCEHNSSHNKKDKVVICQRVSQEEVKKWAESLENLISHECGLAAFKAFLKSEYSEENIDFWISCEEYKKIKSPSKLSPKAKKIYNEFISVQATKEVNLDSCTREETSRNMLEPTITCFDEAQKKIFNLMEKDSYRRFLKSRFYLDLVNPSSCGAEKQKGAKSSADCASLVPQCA
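MLSMR compounds (23 nl, pin-transferred) preincubated 10 min at room temperature with a 500nM (2x) first reagent, then RGS4 at 900nM (2x) plus Transcreener GDP mix added; fluorescence polarization (620/688 nm) read before and after 90 min at 30 °C.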
LDHA inh: qHTS assay for inhibitors of human lactate dehydrogenase; L-lactate dehydrogenase A chain (Homo sapiens), P00338; activity change, % (values are at about 110 or 230 µM); AID 1347041, 2019; purified LDHA, NADH/diaphorase-resazurin fluorescence; stronger effect = lower value; 480,000 tested, 0.15% active; in the data active means activity change below about -30%; inconclusive means mostly about -25% to -30%;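 further: plate controls were DMSO wells for no effect and wells without enzyme for full effect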
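Human LDH5 (2 nM) was incubated with 0.06 mM NADH and 0.2 mM pyruvate for 5 min at room temperature in Tris pH 7.4. Remaining NADH was coupled through diaphorase/resazurin, and resorufin fluorescence was read at 0 and 20 min.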
Mito fusion act: qHTS Assay for Small Molecule Inhibitors of Mitochondrial Division or Activators of Mitochondrial Fusion; S. cerevisiae fusion-defective mutant growth rescue, CellTiterGlo 48 h; Potency, µM (doses to about 46.1 µM), without a hit: top-dose growth rescue (activation), most hits filed as activators; 320,000 tested, 0.23% active; AID 485298, 2010; further: potency means the concentration at half of the fitted maximal effect; % of control where 0% means no effect; nearly all actives have a fitted effect of over 45% in size
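Luminescent cell viability in 1536-well qHTS format served as the measure of rescued growth in ts fusion-mutant S. cerevisiae cultured on non-fermentable YPEG for 48 hours at 37C.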
IDH1 R132H inh: qHTS for Inhibitors of mutant isocitrate dehydrogenase 1 (IDH1): qHTS; Potency, µM (highest dose often 76.6 µM), inactives show at the top dose activity change, negative = inhibition, usual class: inhibitors; Isocitrate dehydrogenase [NADP] cytoplasmic (Homo sapiens), O75874; 390,000 tested, 0.093% active; IDH1-R132H enzyme, NADPH consumption, diaphorase/resazurin fluorescence; further: potency means the concentration at half of the fitted maximal effect; on the % scale 0 is the no-effect control and ±100 the full control effect; nearly all actives have a fitted effect of over 65% in size
Target sequence (O75874 whole entry R132H, stated change not applied): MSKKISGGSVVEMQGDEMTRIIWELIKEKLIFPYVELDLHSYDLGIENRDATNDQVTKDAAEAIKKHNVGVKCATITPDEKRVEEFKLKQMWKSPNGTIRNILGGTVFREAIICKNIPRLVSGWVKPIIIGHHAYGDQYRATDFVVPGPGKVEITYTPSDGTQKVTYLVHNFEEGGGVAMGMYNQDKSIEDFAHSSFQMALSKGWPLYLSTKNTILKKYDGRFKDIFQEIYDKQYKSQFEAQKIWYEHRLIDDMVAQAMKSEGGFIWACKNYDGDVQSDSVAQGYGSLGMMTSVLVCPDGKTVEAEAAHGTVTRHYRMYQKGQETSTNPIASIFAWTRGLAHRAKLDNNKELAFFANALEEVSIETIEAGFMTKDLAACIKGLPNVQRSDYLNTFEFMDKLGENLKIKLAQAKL
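IDH1-R132H (0.5 ug/mL) preincubated 30 min with compound, then NADPH (0.016 mM) and alpha-KG (2 mM) added; 80 min at RT, pH 7.5. Remaining NADPH coupled via diaphorase/resazurin to fluorescence (540/590 nm); concentration-response curves normalized to no-enzyme control.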
* = called active by the depositor; i = inactive; ? = inconclusive; nt = not tested or not shown; ! = a repeat was not active; [ ] = another dose, or the depositor's remark. The sample as a whole holds a higher share of hits than the screen did. Unless noted, the call rests on the fitted dose curve; in most records, active means well fitted curve in the direction sought with a large enough effect; inconclusive means small, poorly fitted or top-dose-only effect, or another doubt; inactive means no such curve, though single readings can be large; an effect the other way counts as inactive or inconclusive.

SMILES	ClpP mod	ASM inhibitor	RGS4 inh	LDHA inh	Mito fusion act	IDH1 R132H inh
O=c1c2[nH]c3ccccc3c2ncn1CCN1CCOCC1	?	1.4%	-17.4%	-2.4	1.4%	-1.6%
CCN1C(=O)COc2ccc(NC(=O)c3cc(=O)c4cc(C)cc(C)c4o3)cc21	nt	nt	nt	-2.5	nt	nt
Cc1ccc2[nH]c(=O)c(C(c3nnnn3CC3CCCO3)N3CCOCC3)cc2c1 (stereo not drawn)	22.4µM*	6.0%	20.7%	-7.7	3.3%	0.5%
O=C(O)/C=C/c1ccc(-c2ccc(Br)cc2)s1	nt	nt	nt	10.6	nt	nt
CC(=O)Nc1ccc(-c2cc(-c3ccc(NC(C)=O)cc3)nc(-c3ccc(NC(C)=O)cc3)n2)cc1	5.62µM*	57.0%	1.2%	-8.7	-2.2%	8.9%
C=CCNC(=O)c1cc2cc(Cl)ccc2nc1C	nt	nt	nt	-10.9	nt	nt
c1ccc2c(c1)Cn1c-2nc2ccccc21	25.1µM*	-2.7%	38.7%	-2.6	-9.8%	2.9%
CC(C)OC(=O)c1cc2c(ccn2C)n1CC(=O)N(Cc1ccccc1)c1ccc(F)cc1	31.6µM*	-10.1%	-16.2%	0.4	21.7%	2.1%
Cc1cccc(-c2nc(-c3cc4ccc(C)cc4[nH]c3=O)no2)c1	nt	nt	nt	-19.1	nt	nt
COc1ccc(N2CCN(C(CNC(=O)c3cccs3)c3ccco3)CC2)cc1 (stereo not drawn)	15.8µM*	nt	-13.7%	-3.0	0.5%	-0.6%
Cc1nc(Nc2ccc(S(=O)(=O)N3CCCCC3C)cc2)c2nnn(Cc3ccccc3)c2n1 (stereo not drawn)	31.6µM*	-6.4%	-10.0%	-2.4	-3.9%	-0.8%
c1ccc2nc(SCc3ccc4c(c3)OCCO4)ccc2c1	nt	nt	nt	11.9	nt	nt
COc1ccc(-c2nnc(CN3CCCC3c3cccn3C)o2)cc1 (stereo not drawn)	nt	nt	nt	3.6	nt	nt
Cc1cc(=O)oc2cc(OCC(=O)NCc3ccccn3)ccc12	25.1µM*	19.4%	-19.2%	6.1	0.6%	6.5%
COc1ccc(NC(=O)Nc2nnc(-c3cccs3)s2)cc1	-4.7%	18.1%	3.2%[11.4 µM]	-0.5	-6.0%	-1.6%
S=C(NCCC12CC3CC(CC(C3)C1)C2)Nc1ccc(Cl)cc1	nt	nt	nt	3.3	nt	nt
c1cc[n+](CCCC[n+]2ccccc2)cc1	-1.4%	-1.9%	24.0%	0.0	0.7%	9.3%
O=[N+]([O-])c1cc(S(=O)(=O)Nc2ccccc2)ccc1N1CCN(c2ccccc2)CC1	-27.2%	nt	23.0%	-9.3	20µM*	-2.6%
O=S(=O)(NCc1ccccc1Cn1cccn1)N1CCOCC1	nt	nt	nt	-2.4	nt	nt
CCCCNC(=O)Nc1nnc(-c2ccc(OCC)cc2)o1	25.1µM*	-0.2%	2.3%	-4.6	-3.5%	3.4%
CCN(CC)c1ccc(SS(=O)(=O)O)cc1	14.1µM*!	3.5%	?	0.8	4.3%	2.9%
CC1CC2C3CCC4=CC(=O)C=CC4(C)[C@@]3(Cl)C(O)CC2(C)C1(O)C(=O)CO (stereo partly drawn)	0.5%	-0.1%	12.6%	-4.9	nt	-8.5%
O=C(CCc1ccccc1)NC(=S)Nc1ccc(S(=O)(=O)N2CCOCC2)cc1	10µM*	-8.7%	-6.2%	-6.1	20.6%	2.1%
NC(=O)c1ccccc1NCC(=O)Nc1ccccc1C(=O)NC1CCCC1	nt	nt	nt	-8.0	nt	nt
CCc1nc2sc3ccccc3c(=O)c2c(=O)n1Cc1ccco1	-4.3%	-3.6%	?	3.8	15.7%	-7.3%
SMILES	ClpP mod	ASM inhibitor	RGS4 inh	LDHA inh	Mito fusion act	IDH1 R132H inh
N#CC(=C(\N)Sc1ccccc1N)/C(C#N)=C(/N)Sc1ccccc1N	nt	nt	9.47µM*	nt	18.4µM*	nt
O=c1nc(-c2ccccc2)cc(-c2ccccc2)[nH]1	28.2µM*	9.2%	-29.0%	-1.0	-0.9%	7.2%
Cc1ccc(-n2c(=O)[nH]c3c(C(N)=O)nc(CC(C)C)nc32)cc1	28.2µM*	23.8%	-31.7%	-6.8	-3.9%	10.1%
c1ccc2[nH]c(NCCCN3CCOCC3)nc2c1	1.2%	-2.0%	-1.9%	-11.7	-4.3%	0.0%
COc1ccc(C(=O)N/N=C(\C)Cn2nc([N+](=O)[O-])cc2C)cc1	11.2µM*	-0.5%	9.2%[11.4 µM]	0.0	-0.1%	3.2%
C[C@H]1O[C@@H](O[C@H]2[C@@H](O)C[C@H](O[C@H]3[C@@H](O)C[C@H](O[C@H]4CC[C@@]5(C)[C@H](CC[C@@H]6[C@@H]5C[C@@H](O)[C@]5(C)[C@@H](C7=CC(=O)OC7)CC[C@]65O)C4)O[C@@H]3C)O[C@@H]2C)C[C@H](O)[C@@H]1O	0.0%	-0.2%	1.68µM*!	-2.1	6.0%	-8.3%
O=C(NCC(c1ccco1)N1CCN(c2ccc(F)cc2)CC1)c1cccs1 (stereo not drawn)	nt	2.0%	1.9%	-2.5	20.5%	-2.3%
CCOC(=O)c1cc2cc(Oc3ccc4[nH]c(C(=O)OCC)cc4c3)ccc2[nH]1	nt	nt	nt	15.5	nt	nt
Cc1ccc(S(=O)(=O)N2CCN(c3ccc([N+](=O)[O-])c4cccnc34)CC2)cc1	-12.0%	-17.1%	?	-31.5*!	12.6%	8.6%
CCOC(=O)CCc1c(C)n(CC)c2cc(-c3ccccc3OC)nn2c1=O	11.2µM*	5.0%	3.0%	-4.0	-1.0%	2.5%
C[C@]12CC[C@@H]3c4cc(O)c(O)cc4CC[C@H]3[C@@H]1CC[C@@H]2O	0.9%	5.0%	-18.1%	17.9	16.7%	-11.3%
